Results on six sequences are retold here after the supplement of paper PMC6555819.

What all share (assay): PBM binding z-score (relative to random genomic background probes); higher = stronger binding; sequences stand for … in GC…GCGATTGACAGCGTAGAATGAAGG
The subject of test [1] is FXR:RXRa (NR concentration 270 nM, RXRa partner concentration 90 nM). Summed up: (§1)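 For binding z-scores, the reference was random background probes on custom Agilent 4×180K protein-binding microarrays. These arrays were incubated 1 h with ligand-free nuclear receptor dimers in PBS pH 7.4, 2% milk, 0.02% Triton X-100, 1 mM DTT, 0.2 mg/mL BSA and 0.4 mg/ml salmon testes DNA. Fluorescence was scanned after antibody detection of each partner (one per run) and regression-normalized.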

The test system of test [2] is LXRa:RXRa (NR concentration 270 nM, RXRa partner concentration 90 nM). Put shortly:
as §1

Test [3] relates to LXRa homodimer (NR concentration 270 nM). Summed up:
as §1

The subject of test [4] is LXRb:RXRa (NR concentration 270 nM, RXRa partner concentration 90 nM). Put shortly:
as §1

Test [5] concerns LXRb homodimer (NR concentration 270 nM). Summed up:
as §1

The subject of test [6] is PPARa:RXRa (NR concentration 270 nM, RXRa partner concentration 90 nM). Put shortly:
as §1

For test [7], the system named is PPARg:RXRa (NR concentration 180 nM, RXRa partner concentration 90 nM). Summed up: as §1
Test [8] deals with PPARg:RXRa 270nM:90nM, anti-RXR (NR concentration 270 nM, RXRa partner concentration 90 nM). Put shortly:
as §1

The test system of test [9] is PPARg:RXRa 30nM:10nM, anti-RXR (NR concentration 30 nM, RXRa partner concentration 10 nM). Put shortly: as §1
Test [10] concerns PPARg:RXRa 90nM:30nM, anti-RXR (NR concentration 90 nM, RXRa partner concentration 30 nM). Summed up:
as §1

Test [11] concerns PPARg:RXRa DBDmut IVT, anti-RXR (DBD mutation: RXRa K156A/R161A, NR concentration 270 nM, RXRa partner concentration 90 nM). Summed up:
as §1

Test [12] relates to PPARg:RXRa IVT, anti-PPARg (NR concentration 270 nM, RXRa partner concentration 90 nM). Put shortly:
as §1

Test [13] deals with PPARg DBDmut:RXRa IVT, anti-PPARg (DBD mutation: PPARg1 K132A/R137A, NR concentration 270 nM, RXRa partner concentration 90 nM). Put shortly:
as §1

Test [14] relates to PPARg DBDmut IVT, anti-PPARg (DBD mutation: PPARg1 K132A/R137A, NR concentration 270 nM). Put shortly: as §1
The subject of test [15] is PPARg homodimer (NR concentration 180 nM). Summed up: as §1
Test [16] has as its system PXR:RXRa (NR concentration 270 nM, RXRa partner concentration 90 nM). Summed up: as §1
In test [17] the test system is PXR homodimer (NR concentration 270 nM). Put shortly: as §1
The subject of test [18] is RARa:RXR (NR concentration 270 nM, RXRa partner concentration 90 nM). Summed up: as §1
In test [19] the test system is RARa homodimer (NR concentration 270 nM). Put shortly: as §1
Test [20] has as its system RARb:RXRa (NR concentration 270 nM, RXRa partner concentration 90 nM). Summed up: as §1

Regarding CCGACAGGGGCAAGGTTACCATAACGCACAGCCA, the PBM binding z-score in test [1] is 0.485; in test [2], 0.975; in test [3], -0.0477; in [4] it was 0.737; in [5], -0.848; in [6], 1.49. Besides, the PBM binding z-score is 1.32 in test [7]; 0.765 in test [8]; 0.0629 in [9]; 0.378 in test [10]; -0.0279 in test [11]; 0.0813 in test [12]. Also, the PBM binding z-score in test [13] was -0.56; in test [14] it was -0.66; in test [15], 0.577; in test [16], 0.585; in test [17], 0.0826; in test [18], 1.26. The PBM binding z-score came to 0.048 in test [19] and 2.1 in [20].

In the case of TCGAGGAGGTTAGGGGCATTCAGAATGGCGTCGA, the PBM binding z-score in test [1] was 1.12; in test [2], 0.91; in [3], -0.0426; in [4] it was 1.71; in test [5], 0.134; in [6], 1.94. The PBM binding z-score in test [7] stood at 0.354; in [8] it was 1.08; in test [9], 1.19; in test [10], 1.09; in test [11], 1.17; in [12] it was 0.304. Besides, the PBM binding z-score in [13] is -0.348; in test [14], -0.472; in test [15], 1.01; in test [16] it was 1.03; in [17], 0.679; in [18], 0.889. The PBM binding z-score in [19] was found to be 0.232; in test [20] it was 1.62.

Regarding TAGCCTAGGTCATTCGGCCAGTATAGTACGCATC, the PBM binding z-score amounted to 4.5 in test [1]; 3.51 in test [2]; 1.18 in test [3]; 2.52 in [4]; 0.814 in [5]; 3.48 in [6]. For the same sequence, the PBM binding z-score in [7] turned out to be 2.78; in [8], 2.43; in test [9], 0.539; in test [10], 1.55; in test [11], 1.85; in [12], 2.83. In addition, the PBM binding z-score in test [13] is -0.386; in test [14], -0.398; in test [15] it was 0.361; in [16], 1.39; in test [17], -0.455; in [18], 2. For the same sequence, the results for the PBM binding z-score in test [19] and in [20] were -0.658 and 3.6, respectively.

On to ATCTCGAGGTAACCAAGTTCAGTGAATGCCGAAC, for which the PBM binding z-score was 0.65 in [1]; 1.14 in test [2]; 0.25 in test [3]; 0.608 in test [4]; -0.105 in [5]; 1.25 in test [6]. Moreover, the PBM binding z-score in test [7] is 0.211; in test [8] it was 0.361; in [9] it was -0.167; in [10] it was 0.304; in test [11], 0.433; in [12], 1.72. Further, the PBM binding z-score in test [13] is 0.594; in test [14], 0.0274; in test [15], -0.0303; in test [16], 3.06; in test [17], 2.57; in test [18], 1.04. Also, the PBM binding z-score was -0.305 in test [19] and 1.5 in test [20].

Turning to AGTCAAAGTTCATCTAGGTAGCGTAAGATATGCT, the PBM binding z-score in test [1] turned out to be 6.22; in test [2], 6.03; in test [3], 4.76; in test [4], 3.76; in [5], 1.66; in [6], 4.61. Further, the PBM binding z-score in test [7] came to 6.29; in [8], 6.38; in [9], 3.49; in test [10] it was 5.38; in [11] it was 0.422; in test [12], 2.98. The PBM binding z-score in test [13] was 1.02; in test [14] it was 1.02; in [15] it was 2.55; in test [16] it was 4.98; in test [17] it was 6.74; in test [18] it was 3.75. Also, the values for the PBM binding z-score in test [19] and in [20] were 1.85 and 4.8, respectively.

TCTAGTTGGTCAAAGGTCACCCACTCGAAATGCG: the PBM binding z-score worked out at 5.47 in test [1]; 5.45 in test [2]; 3.51 in test [3]; 5.12 in test [4]; 1.68 in [5]; 6.36 in [6]. Moreover, the PBM binding z-score was 11.3 in test [7]; 9.99 in test [8]; 10.9 in test [9]; 12.3 in [10]; 3.63 in test [11]; 6.67 in test [12]. Moreover, the PBM binding z-score came out at 1.96 in [13]; 2.09 in test [14]; 6.47 in [15]; 6.1 in [16]; 1.35 in test [17]; 7.69 in test [18]. Further, the PBM binding z-score in test [19] was found to be 3.37; in test [20], 4.9.
